The values below come from PubChem BioAssay (NCI).

Compounds without any hit were thinned out: in the full panel of roughly 83,000, 20% have a hit.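 96-well plates, one dose, 48 hours. Percent growth reported; active if below 10.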 Unmarked numbers belong to inactive results. Calls of active or inactive are those of the source.

Among the test systems are NCI-H23 lung; NCI-H226 lung; NCI-H322M lung; HOP-62 NSCLC; NCI-H460 lung; HOP-92 NSCLC; NCI-H522 lung; A549/ATCC NSCLC; 786-0 renal; COLO 205 colon; DU-145 prostate; MALME-3M melanoma; MDA-MB-231 breast; RXF 393 renal; SF-268 CNS; SF-295 CNS; SF-539 CNS; UACC-257 melanoma; M14 melanoma; K-562 leukemia.
What all share (experiment): NCI-60 one-dose screen, 48 h (100 = growth as untreated, 0 = no growth, -100 = all killed)
What all share (conditions): 10 µM unless noted

`C=C[C@@H]1C[C@H](O)Cc2ccccc2N1`: the growth with NCI-H23 lung was 104%; in the assay with NCI-H226 lung, 111%; with NCI-H322M lung it was 125%; with HOP-62 NSCLC, 99.2%; with NCI-H460 lung, 107%; in the assay with HOP-92 NSCLC, 137%. For the same molecule, the growth with NCI-H522 lung is 121%; in the assay on A549/ATCC NSCLC, 95.4%; in the assay on 786-0 renal, 112%; with COLO 205 colon it was 117%; in the assay with DU-145 prostate it was 115%; in the assay with MALME-3M melanoma, 113%. Further, the growth in the assay on MDA-MB-231 breast is 101%; with RXF 393 renal it was 120%; in the assay with SF-268 CNS, 107%; in the assay with SF-295 CNS, 109%; in the assay with SF-539 CNS, 101%; in the assay with UACC-257 melanoma, 104%. The growth in the assay on M14 melanoma is 108%.

Consider `O=C1c2c(Cl)c(Cl)c(Cl)c(Cl)c2C(=O)C2(Cl)CC=CCC12Cl` (stereo not given), for which the growth in the assay with NCI-H23 lung was 10%; in the assay on NCI-H226 lung, 73%; in the assay with NCI-H322M lung it was 72.6%; in the assay with HOP-62 NSCLC, -90.2% (active); in the assay with NCI-H460 lung, 50.3%; with HOP-92 NSCLC it was -58.1% (active). Also, the growth was -80.7% (active) in the assay with NCI-H522 lung; 74.1% in the assay with A549/ATCC NSCLC; 0.0645% (active) with 786-0 renal; -77.3% (active) with COLO 205 colon; -74.2% (active) with DU-145 prostate; -3.27% (active) in the assay with MALME-3M melanoma. For the same molecule, the growth with MDA-MB-231 breast was 18.2%; in the assay with RXF 393 renal, -78.3% (active); in the assay with SF-268 CNS, -96.2% (active); in the assay with SF-295 CNS, 106%; with SF-539 CNS it was 48.1%; in the assay on UACC-257 melanoma it was -34.4% (active). In addition, in the assay on M14 melanoma, the growth was -12% (active).

As to `COc1ccc(/C=C\c2cc(OC)c(OC)c(OC)c2)cc1OC(=O)c1cccc(Cn2cc(CCOC(=O)c3cccc(Cn4nnc5c4C(=O)c4ccccc4C5=O)c3)nn2)c1`, the growth is 33.1% in the assay on NCI-H23 lung; 58.4% in the assay on NCI-H226 lung; 50.5% in the assay on NCI-H322M lung; 14.9% with HOP-62 NSCLC; 5.39% (active) in the assay with NCI-H460 lung; 52.6% with HOP-92 NSCLC. The growth in the assay on NCI-H522 lung is 6.06% (active); in the assay on A549/ATCC NSCLC it was 17.3%; in the assay with COLO 205 colon it was -25.2% (active); with DU-145 prostate it was 7.26% (active); in the assay with K-562 leukemia, 8.24% (active); in the assay on MALME-3M melanoma, 41.5%. Further, the growth in the assay with MDA-MB-231 breast was 21.6%; in the assay on RXF 393 renal, 15.9%; in the assay on SF-268 CNS it was 27.7%; in the assay with SF-295 CNS it was 11%; in the assay on SF-539 CNS, -22.5% (active); in the assay with UACC-257 melanoma it was 67.3%. The growth with M14 melanoma is -0.552% (active).

Turning to `COc1cc(-c2ncn(/C=C\C(=O)OC(C)C)n2)cc(C(F)(F)F)c1`, the growth in the assay on NCI-H23 lung is 17.5%; with NCI-H226 lung it was -47% (active); in the assay on NCI-H322M lung, 0.838% (active); in the assay with HOP-62 NSCLC, -18.5% (active); in the assay on NCI-H460 lung it was -31.7% (active); with HOP-92 NSCLC, 7.61% (active). Also, the growth in the assay on NCI-H522 lung was -70.9% (active); with A549/ATCC NSCLC, 12.9%; with 786-0 renal, 9.65% (active); in the assay on COLO 205 colon it was -62.2% (active); with DU-145 prostate it was 15.7%; with K-562 leukemia it was 3.62% (active). For the same molecule, the growth was -1.62% (active) with MALME-3M melanoma; -41.1% (active) in the assay with RXF 393 renal; -1.06% (active) in the assay on SF-268 CNS; 61.3% with SF-295 CNS; -36.8% (active) in the assay with SF-539 CNS; 60.3% in the assay with UACC-257 melanoma.

With `O=C(/C=C/c1ccccc1)c1cccc(O)c1`, the growth was 96.7% in the assay on NCI-H23 lung; 109% in the assay with NCI-H226 lung; 113% in the assay with NCI-H322M lung; 103% in the assay with HOP-62 NSCLC; 110% in the assay with NCI-H460 lung; 82.8% in the assay on HOP-92 NSCLC. Moreover, the growth is 116% with NCI-H522 lung; 86% with A549/ATCC NSCLC; 94.2% in the assay with 786-0 renal; 107% in the assay with COLO 205 colon; 56.4% in the assay on DU-145 prostate; 51.3% in the assay on K-562 leukemia. Moreover, the growth was 101% in the assay with MALME-3M melanoma; 107% in the assay on RXF 393 renal; 85% in the assay on SF-268 CNS; 96.8% with SF-295 CNS; 99.5% with UACC-257 melanoma; 68.1% in the assay on M14 melanoma.

Take `CCc1cnc(=S)n(-c2ccccc2)c1`: the growth in the assay with NCI-H23 lung is 88.5%; in the assay on NCI-H226 lung, 110%; in the assay with NCI-H322M lung, 117%; in the assay on HOP-62 NSCLC, 103%; in the assay on NCI-H460 lung, 116%; with HOP-92 NSCLC, 97.8%. Further, the growth with NCI-H522 lung is 105%; in the assay with A549/ATCC NSCLC, 98.3%; with 786-0 renal, 99.9%; with COLO 205 colon it was 120%; in the assay with DU-145 prostate, 104%; in the assay on K-562 leukemia, 117%. Besides, the growth with MDA-MB-231 breast was 107%; in the assay with RXF 393 renal, 129%; with SF-268 CNS, 100%; in the assay with SF-539 CNS it was 101%; in the assay on UACC-257 melanoma, 120%; in the assay with M14 melanoma it was 106%.

Turning to `NC(=S)N/N=C1\CCCC(C(F)(F)F)C1` (stereo not given), the growth is 101% in the assay with NCI-H23 lung; 117% in the assay on NCI-H226 lung; 101% in the assay on NCI-H322M lung; 107% with HOP-62 NSCLC; 109% in the assay on NCI-H460 lung; 96% with HOP-92 NSCLC. Further, the growth in the assay on NCI-H522 lung is 94%; in the assay on A549/ATCC NSCLC, 100%; in the assay on 786-0 renal, 98.9%; in the assay with COLO 205 colon, 114%; with K-562 leukemia, 46.3%; in the assay with MALME-3M melanoma it was 104%. Besides, the growth in the assay on MDA-MB-231 breast is 102%; in the assay on RXF 393 renal it was 123%; with SF-295 CNS, 100%; with SF-539 CNS, 101%; in the assay with UACC-257 melanoma, 73.2%; in the assay on M14 melanoma it was 95.6%.

On to `O=C(NCc1cn(Cc2cccc(Oc3ccccc3)c2)nn1)c1cccnc1Nc1ccc(F)cc1`, for which the growth is 69.4% with NCI-H23 lung; 88.5% in the assay on NCI-H226 lung; 77.4% in the assay on NCI-H322M lung; 59.3% with HOP-62 NSCLC; 34.4% with NCI-H460 lung; 114% in the assay with HOP-92 NSCLC. For the same molecule, the growth in the assay with NCI-H522 lung was 31.3%; with A549/ATCC NSCLC, 59.5%; in the assay with 786-0 renal, 69.8%; in the assay with COLO 205 colon, 70.7%; in the assay on DU-145 prostate, 63.6%; with MALME-3M melanoma, 67.5%. The growth in the assay on MDA-MB-231 breast was 42.2%; in the assay on RXF 393 renal it was 65.9%; in the assay with SF-268 CNS it was 67.7%; with SF-295 CNS it was 50.7%; in the assay on SF-539 CNS, 62.6%; in the assay on UACC-257 melanoma it was 76.8%. In addition, in the assay on M14 melanoma, the growth is 48.1%.

Turning to `C=C1C(=O)O[C@H]2[C@H]1CC/C(COC(=O)NCc1ccccc1OC)=C\CC[C@@]1(C)O[C@@H]21`, the growth in the assay with NCI-H23 lung is 73.6%; in the assay on NCI-H226 lung, 55.6%; in the assay on NCI-H322M lung it was 93.2%; with HOP-62 NSCLC it was 77.1%; in the assay with NCI-H460 lung, 59.2%; with HOP-92 NSCLC it was 32.6%. Further, the growth in the assay with NCI-H522 lung is -73.6% (active); in the assay with A549/ATCC NSCLC it was 71.6%; in the assay on 786-0 renal, 7.8% (active); in the assay on COLO 205 colon it was -35.2% (active); with DU-145 prostate it was 20.1%; with MALME-3M melanoma it was 68.8%. In addition, the growth is 46.2% with MDA-MB-231 breast; 10% in the assay with RXF 393 renal; 53.1% with SF-268 CNS; 28.7% with SF-539 CNS; 33% in the assay with M14 melanoma.
